# Data as given in PubChem BioAssay (Tox21).
# A number with no mark means an inactive call. Records with an inconclusive call do not appear. Where a call stands in place of a potency, no number is given. Activity calls are given as the source filed them. Unless noted, calls follow the shape of the dose curve; as a rule, active = well fitted curve in the direction sought with a large enough effect in the repeat runs; inconclusive = weak or mixed curves; inactive = no such curve, though single readings can be large; an effect the other way counts as inactive or inconclusive.
# Key:
# [1] = qHTS assay to identify small molecule agonists of the sonic hedgehog signaling (Shh) pathway (AID 1259368; calls by dose curve;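 also: NIH/3T3-derived 3T3Gli1-Luc cells carrying a stable Gli1-driven firefly luciferase reporter; series mostly up to about 92 µM; nearly all actives have a fitted effect of over 15% in size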)
# In short: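 A Gli1 transcriptional response element controlled firefly luciferase in 3T3Gli1-Luc cells. Compounds and a positive control were added 4 hr after plating, and cells were incubated a further 24 hr at 37 C before luminescence detection.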
# [2] = qHTS assay to identify small molecule agonists of the androgen receptor (AR) signaling pathway in the presence of an antagonist - cell viability counter screen (AID 1259379); also: nearly all actives have a fitted effect of over 25% in size; also: potency is read from the fitted curve at half-maximal effect
# In short: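 Seed MDA-kb2 at 3,000 cells/well; incubate 5 hr, 37C, 0% CO2. Add nilutamide to 3.0uM final, then pin compounds at 15 concentrations. Incubate 16 hr. Add CellTiter-Fluor at 15 hr, read fluorescence after 1 hr.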
# [3] = qHTS assay to identify small molecule agonists of the estrogen receptor beta (ER-beta) signaling pathway - cell viability counter screen (AID 1259380); also: nearly all actives have a fitted effect of over 30% in size; also: potency is read from the fitted curve at half-maximal effect
# In short: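 CellTiter-Glo read, 30 min RT, same wells as bla assay; cells ER-beta-UAS-bla HEK293T; 16 hr compound, 37C; medium 2% charcoal-stripped FBS.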
# [4] = biological target: Progesterone receptor (Homo sapiens) (UniProt P06401); test: qHTS assay to identify small molecule agonists of the progesterone receptor (PR) signaling pathway (AID 1346784; calls by dose curve; also: nearly all actives have a fitted effect of over 30% in size)
# Progesterone receptor (Homo sapiens), sequence (P06401 whole entry, looked up): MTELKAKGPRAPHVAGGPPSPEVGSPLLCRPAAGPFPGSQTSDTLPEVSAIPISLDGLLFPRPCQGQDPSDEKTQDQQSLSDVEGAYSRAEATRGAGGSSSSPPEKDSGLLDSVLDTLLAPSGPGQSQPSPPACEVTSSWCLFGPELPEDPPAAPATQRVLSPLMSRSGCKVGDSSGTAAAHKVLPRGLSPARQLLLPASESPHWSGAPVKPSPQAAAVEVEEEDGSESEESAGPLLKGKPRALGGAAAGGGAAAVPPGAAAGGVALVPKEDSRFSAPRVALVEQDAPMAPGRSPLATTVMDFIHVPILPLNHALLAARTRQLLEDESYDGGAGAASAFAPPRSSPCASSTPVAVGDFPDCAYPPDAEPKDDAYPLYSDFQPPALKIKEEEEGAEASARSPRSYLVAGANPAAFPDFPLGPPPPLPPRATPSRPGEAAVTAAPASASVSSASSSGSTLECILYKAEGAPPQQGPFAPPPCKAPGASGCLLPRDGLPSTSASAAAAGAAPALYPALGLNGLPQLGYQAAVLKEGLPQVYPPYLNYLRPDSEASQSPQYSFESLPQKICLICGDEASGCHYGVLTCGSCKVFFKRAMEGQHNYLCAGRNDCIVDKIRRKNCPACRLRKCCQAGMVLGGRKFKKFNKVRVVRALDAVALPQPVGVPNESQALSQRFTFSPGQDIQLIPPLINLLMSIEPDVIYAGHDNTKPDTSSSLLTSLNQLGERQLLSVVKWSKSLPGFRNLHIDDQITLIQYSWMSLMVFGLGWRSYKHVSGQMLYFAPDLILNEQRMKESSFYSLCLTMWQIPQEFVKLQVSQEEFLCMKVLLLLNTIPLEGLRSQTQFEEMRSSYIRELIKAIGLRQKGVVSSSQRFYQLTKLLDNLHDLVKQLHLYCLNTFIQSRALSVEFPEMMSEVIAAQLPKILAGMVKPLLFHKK
# In short: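 Beta-lactamase reporter read-out: after 16 hr compound treatment at 37C and a further 2 hr at room temperature with LiveBLAzer B/G FRET substrate, fluorescence was measured in PR-UAS-bla HEK 293T cells grown in 2% charcoal-stripped serum.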
# [5] = qHTS assay to identify small molecule antagonists of the progesterone receptor (PR) signaling pathway - cell viability counter screen (AID 1346798); also: nearly all actives have a fitted effect of over 50% in size; also: potency is read from the fitted curve at half-maximal effect
# In short: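 HEK293T PR-UAS-bla, 2% charcoal-stripped FBS; 4 hr pre-plate; cpd + R5020, 16 h 37C; LiveBLAzer read first; then CellTiter-Glo 30 min RT, luminescence.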
# [6] = qHTS assay to identify small molecule antagonists of the TGF-beta/Smad signaling pathway - cell viability counter screen (AID 1346824); also: nearly all actives have a fitted effect of over 50% in size
# In short: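 Cytotoxicity counter-screen run in the same wells as the beta-lactamase Smad reporter read: CellTiter-Glo luminescence after 30 min at room temperature. HEK 293T SBE-bla cells had 5 hr compound exposure at 37 C with TGF-beta1 (0.25 ng/mL stock).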
# [7] = qHTS assay to identify small molecule agonists of the TGF-beta/Smad signaling pathway - cell viability counter screen (AID 1346829); also: top concentration of the series differs between compounds; nearly all actives have a fitted effect of over 45% in size
# In short: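 Here the cytotoxicity of library compounds is measured in SBE-bla HEK 293T cells treated for 5 hr, using CellTiter-Glo added to wells already read for the beta-lactamase reporter.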
# [8] = qHTS assay to identify small molecule agonists of the TGF-beta/Smad signaling pathway (AID 1346859; active = well fitted activation curve with a large enough effect in the signal ratio in the repeat runs, not every such curve was filed as active; the % refers to the signal ratio; also: potency is read from the fitted curve at half-maximal effect; as to activation: series mostly up to about 77 µM)
# In short: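 SBE-bla HEK 293T, 4,000 cells/well, plated o/n; cpd in DMSO, 5 hr, 37 C/5% CO2; B/G FRET substrate 2 hr RT; ex 405, em 460/530 nm.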
# [9] = biological target: Thyrotropin-releasing hormone receptor (Homo sapiens) (UniProt P34981); test: qHTS assay to identify small molecule antagonists of the thyrotropin-releasing hormone receptor (TRHR) signaling pathway (AID 1346877; active = well fitted inhibition curve with a large enough effect in the repeat runs, not every such curve was filed as active; also: series mostly up to about 51 µM)
# Thyrotropin-releasing hormone receptor (Homo sapiens), sequence (P34981 whole entry, looked up): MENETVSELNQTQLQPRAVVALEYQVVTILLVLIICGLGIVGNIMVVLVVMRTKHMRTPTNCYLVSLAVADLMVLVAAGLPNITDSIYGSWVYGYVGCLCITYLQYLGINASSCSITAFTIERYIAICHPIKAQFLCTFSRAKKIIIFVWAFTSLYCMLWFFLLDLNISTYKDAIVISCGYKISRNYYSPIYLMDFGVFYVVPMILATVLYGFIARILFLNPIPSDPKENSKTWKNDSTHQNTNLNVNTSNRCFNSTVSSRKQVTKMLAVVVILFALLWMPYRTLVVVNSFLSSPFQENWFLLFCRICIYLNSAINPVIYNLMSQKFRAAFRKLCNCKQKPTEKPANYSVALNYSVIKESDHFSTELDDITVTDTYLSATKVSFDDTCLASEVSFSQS
# In short: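 Following an 18 h incubation at 37 °C and a 2 h calcium dye load, TRHR-HEK293 cells were exposed to compound (5 min, room temperature) and challenged with TRH, 1 nM final.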
# [10] = qHTS assay to identify small molecule antagonists of the sonic hedgehog signaling (Shh) pathway (AID 1259369; calls by dose curve; also: nearly all actives have a fitted effect of over 45% in size)
# In short: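 For antagonist detection, the reporter line received test compounds together with conditioned medium, incubated 24hr at 37 C, 5% CO2, then luminescence was recorded following 30min room-temperature luciferase reagent incubation.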
# [11] = biological target: Estrogen receptor beta (Homo sapiens) (UniProt Q92731); test: qHTS assay to identify small molecule agonists of the estrogen receptor beta (ER-beta) signaling pathway (AID 1259377; active = well fitted activation curve with a large enough effect in the signal ratio in the repeat runs, not every such curve was filed as active; the % refers to the signal ratio)
# Estrogen receptor beta (Homo sapiens), sequence (Q92731 whole entry, looked up): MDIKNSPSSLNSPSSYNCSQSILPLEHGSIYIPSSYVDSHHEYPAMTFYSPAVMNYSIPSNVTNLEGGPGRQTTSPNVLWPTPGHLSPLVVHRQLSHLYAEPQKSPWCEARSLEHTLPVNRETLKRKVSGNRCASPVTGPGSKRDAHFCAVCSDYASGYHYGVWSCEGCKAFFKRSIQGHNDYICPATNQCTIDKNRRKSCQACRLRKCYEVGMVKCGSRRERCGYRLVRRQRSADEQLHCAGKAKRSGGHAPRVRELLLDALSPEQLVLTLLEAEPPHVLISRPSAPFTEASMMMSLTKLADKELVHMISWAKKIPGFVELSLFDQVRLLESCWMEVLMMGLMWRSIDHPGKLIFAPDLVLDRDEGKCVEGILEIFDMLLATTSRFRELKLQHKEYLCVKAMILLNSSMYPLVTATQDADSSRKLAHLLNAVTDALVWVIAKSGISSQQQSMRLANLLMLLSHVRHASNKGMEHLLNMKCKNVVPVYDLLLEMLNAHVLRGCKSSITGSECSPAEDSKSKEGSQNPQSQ
# In short: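 HEK293T ER-beta-UAS-bla; 2% charcoal-stripped FBS; cells pre-incubated 6 hr, compound 16 hr, 37C/5% CO2; LiveBLAzer B/G FRET substrate 2 h RT; fluorescence intensity read.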
# [12] = biological target: Estrogen receptor beta (Homo sapiens) (UniProt Q92731); test: qHTS assay to identify small molecule antagonists of the estrogen receptor beta (ER-beta) signaling pathway (AID 1259378; active = well fitted inhibition curve with a large enough effect in the signal ratio in the repeat runs, not every such curve was filed as active; the % refers to the signal ratio)
# In short: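 Antagonist mode: compounds added to beta-lactamase reporter HEK293T ER-beta-UAS cells stimulated with E2 (1nM final), 16 hr at 37C. LiveBLAzer B/G FRET substrate, 2 hours room temperature, fluorescence read-out.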
# [13] = qHTS assay to identify small molecule antagonists of the estrogen receptor beta (ER-beta) signaling pathway - cell viability counter screen (AID 1259382);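 also: HEK293T cells carrying ER-beta-UAS-bla reporter stimulated with estradiol; series mostly up to about 92 µM; nearly all actives have a fitted effect of over 55% in size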
# In short: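 In this multiplexed counter screen, cells were seeded at 2,000 per well in medium with 2% charcoal-stripped FBS and incubated 6 hr before compound and 1nM final E2 were added. Sixteen hours later, ATP-based luminescence reported viability.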
# [14] = biological target: Estrogen receptor (Homo sapiens) (UniProt P03372); test: qHTS assay to identify small molecule agonists of the estrogen receptor alpha (ER-alpha) signaling pathway in the presence of an antagonist (AID 1259383; calls by dose curve; also: top concentration of the series differs between compounds; nearly all actives have a fitted effect of over 15% in size)
# Estrogen receptor (Homo sapiens), sequence (P03372 whole entry, looked up): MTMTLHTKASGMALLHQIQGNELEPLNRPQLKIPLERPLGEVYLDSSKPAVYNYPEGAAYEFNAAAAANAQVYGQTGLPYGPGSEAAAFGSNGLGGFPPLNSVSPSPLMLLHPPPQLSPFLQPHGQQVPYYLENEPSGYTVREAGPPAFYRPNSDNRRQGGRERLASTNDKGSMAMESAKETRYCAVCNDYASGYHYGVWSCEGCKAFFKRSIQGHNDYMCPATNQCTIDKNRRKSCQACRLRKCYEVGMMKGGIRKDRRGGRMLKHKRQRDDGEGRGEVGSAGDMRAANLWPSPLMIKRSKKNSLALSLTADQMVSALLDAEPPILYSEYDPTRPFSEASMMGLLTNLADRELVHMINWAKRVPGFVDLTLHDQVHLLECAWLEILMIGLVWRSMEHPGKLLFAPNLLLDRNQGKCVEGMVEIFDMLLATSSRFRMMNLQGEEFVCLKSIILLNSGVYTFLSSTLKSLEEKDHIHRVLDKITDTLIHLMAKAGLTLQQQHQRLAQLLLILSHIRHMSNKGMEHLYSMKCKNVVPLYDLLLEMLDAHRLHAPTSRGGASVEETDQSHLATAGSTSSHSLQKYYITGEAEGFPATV
# In short: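 Stably transfected VM7Luc4E2 reporter cells, kept 5 days in charcoal-stripped serum, received ICI-182,780 at 10.0nM final before compound addition. Following 22hr incubation at 37C and 5% CO2, luciferase signal was read by luminescence.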
# [15] = qHTS assay to identify small molecule agonists or antagonists of the thyroid stimulating hormone receptor (TSHR) signaling pathway - wild type cell line counter screen (AID 1259384; calls by dose curve)
# In short: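 Counter screen in untransfected Hek293: compounds (15-point titration, triplicate) plus phosphodiesterase inhibitor Ro20-1724 added after 18 h plating; 30 min RT. Intracellular cAMP via competitive d2/cryptate immunoassay, 1 h incubation.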
# [16] = biological target: Thyrotropin receptor (Homo sapiens) (UniProt P16473); test: qHTS assay to identify small molecule antagonists of the thyroid stimulating hormone receptor (TSHR) signaling pathway (AID 1259385; calls by dose curve; also: nearly all actives have a fitted effect of over 20% in size)
# Thyrotropin receptor (Homo sapiens), sequence (P16473 whole entry, looked up): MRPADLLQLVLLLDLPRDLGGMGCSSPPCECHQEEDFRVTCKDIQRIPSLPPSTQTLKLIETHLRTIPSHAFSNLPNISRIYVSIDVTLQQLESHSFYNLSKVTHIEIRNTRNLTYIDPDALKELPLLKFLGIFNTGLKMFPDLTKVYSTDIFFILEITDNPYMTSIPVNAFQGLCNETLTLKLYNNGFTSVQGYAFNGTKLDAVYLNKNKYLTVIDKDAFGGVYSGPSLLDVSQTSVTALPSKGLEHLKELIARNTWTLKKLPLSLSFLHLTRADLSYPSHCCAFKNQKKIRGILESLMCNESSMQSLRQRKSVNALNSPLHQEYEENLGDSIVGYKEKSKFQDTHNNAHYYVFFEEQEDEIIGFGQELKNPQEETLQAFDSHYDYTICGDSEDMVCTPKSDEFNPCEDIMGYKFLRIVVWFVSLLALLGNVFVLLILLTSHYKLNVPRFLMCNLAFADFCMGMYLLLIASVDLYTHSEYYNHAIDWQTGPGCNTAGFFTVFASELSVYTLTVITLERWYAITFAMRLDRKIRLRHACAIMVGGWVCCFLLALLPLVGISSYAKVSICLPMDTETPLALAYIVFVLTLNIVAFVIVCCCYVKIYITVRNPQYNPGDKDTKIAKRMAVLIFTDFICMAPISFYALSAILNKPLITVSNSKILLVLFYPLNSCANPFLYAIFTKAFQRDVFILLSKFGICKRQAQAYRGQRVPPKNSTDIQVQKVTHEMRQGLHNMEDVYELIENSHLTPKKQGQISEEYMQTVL
# In short: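 Antagonist mode: compound-treated TSHR-expressing HEK293 cells were stimulated with 1.5 ng/mL TSH (final) in presence of Ro20-1724 for 30 min at RT. HTRF cAMP detection after 1 h; each compound tested at 15 concentrations, triplicate.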
# [17] = qHTS assay to identify small molecule agonists of the estrogen receptor alpha (ER-alpha) signaling pathway in the presence of an antagonist - cell viability counter screen (AID 1259386);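 also: cells exposed to compounds for 22 h at 37 °C before the viability read; nearly all actives have a fitted effect of over 30% in size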; also: potency is read from the fitted curve at half-maximal effect
# In short: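 Viability counter screen using VM7Luc4E2 (full-length ER-alpha, four ERE-luciferase). The cells were treated with compounds alongside ICI-182,780 10.0nM for 22hr, and live-cell protease fluorescence was quantified with CellTiter-Fluor.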
# [18] = biological target: Progesterone receptor (Homo sapiens) (UniProt P06401); test: qHTS assay to identify small molecule antagonists of the progesterone receptor (PR) signaling pathway (AID 1346795; active = well fitted inhibition curve with a large enough effect in the signal ratio in the repeat runs, not every such curve was filed as active; the % refers to the signal ratio; also: potency is read from the fitted curve at half-maximal effect)
# In short: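 Read-out is fluorescence from the LiveBLAzer B/G FRET substrate, cleaved by a UAS-controlled beta-lactamase in PR-UAS-bla HEK293T cells after 16 hr exposure to compound plus 1 nM promegestone (final), followed by 2 hr at room temperature.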
# [19] = qHTS assay to identify small molecule agonists of the progesterone receptor (PR) signaling pathway - cell viability counter screen (AID 1346799; calls by dose curve; also: nearly all actives have a fitted effect of over 45% in size; also: potency is read from the fitted curve at half-maximal effect)
# In short: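 Luminescence from CellTiter-Glo, added after the beta-lactamase FRET read in the same wells, gave cytotoxicity in PR-UAS-bla HEK293T cells treated with compounds for 16 hr at 37C.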
# [20] = biological target: Androgen receptor (Homo sapiens) (UniProt P10275); test: qHTS assay to identify small molecule agonists of the androgen receptor (AR) signaling pathway in the presence of an antagonist (AID 1259381; calls by dose curve; also: nearly all actives have a fitted effect of over 15% in size)
# Androgen receptor (Homo sapiens), sequence (P10275 whole entry, looked up): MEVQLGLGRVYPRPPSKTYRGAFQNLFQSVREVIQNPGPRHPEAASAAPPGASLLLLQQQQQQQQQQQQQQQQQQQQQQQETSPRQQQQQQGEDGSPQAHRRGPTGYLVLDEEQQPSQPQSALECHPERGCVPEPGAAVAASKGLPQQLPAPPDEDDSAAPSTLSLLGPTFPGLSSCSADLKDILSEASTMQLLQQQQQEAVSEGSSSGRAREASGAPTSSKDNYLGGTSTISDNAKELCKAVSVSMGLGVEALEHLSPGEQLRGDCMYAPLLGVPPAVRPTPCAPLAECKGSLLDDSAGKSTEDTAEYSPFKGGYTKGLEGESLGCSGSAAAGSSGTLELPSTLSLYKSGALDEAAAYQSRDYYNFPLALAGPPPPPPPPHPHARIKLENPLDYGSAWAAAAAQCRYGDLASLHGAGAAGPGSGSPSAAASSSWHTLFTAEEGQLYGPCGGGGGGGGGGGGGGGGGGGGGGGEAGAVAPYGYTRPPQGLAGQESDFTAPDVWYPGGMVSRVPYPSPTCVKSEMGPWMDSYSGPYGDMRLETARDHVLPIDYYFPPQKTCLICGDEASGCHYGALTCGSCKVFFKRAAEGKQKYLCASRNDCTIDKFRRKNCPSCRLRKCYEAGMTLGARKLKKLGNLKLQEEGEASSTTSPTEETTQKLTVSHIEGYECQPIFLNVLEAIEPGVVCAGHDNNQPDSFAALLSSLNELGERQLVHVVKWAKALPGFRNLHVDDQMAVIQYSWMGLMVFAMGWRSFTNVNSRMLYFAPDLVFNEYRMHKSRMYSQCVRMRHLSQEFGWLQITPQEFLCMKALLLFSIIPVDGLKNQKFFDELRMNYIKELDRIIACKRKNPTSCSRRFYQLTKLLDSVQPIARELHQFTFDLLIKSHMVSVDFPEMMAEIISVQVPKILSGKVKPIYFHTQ
# In short: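 Test compounds at 15 concentrations were incubated for 16hr with MDA-kb2 reporter cells in presence of 3.0uM nilutamide (final). Signal: ONE-Glo luciferase luminescence.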
Structure (SMILES),Potency [1],Potency [2],Potency [3],Potency [4],Potency [5],Potency [6],Potency [7],Potency [8],outcome [9],Potency [10],Potency [11],Potency [12],Potency [13],Potency [14],outcome [15],Potency [16],Potency [17],Potency [18],Potency [19],Potency [20]
CCOC(=O)[C@H](CCc1ccccc1)N[C@@H](C)C(=O)N(CC(=O)O)C1Cc2ccccc2C1,inactive,inactive,6.68 µM (active),inactive,6.68 µM (active),inactive,inactive,inactive,inactive,,,,,,,,,,,
O=C(O)C[C@H](NC(=O)OCc1ccccc1)C(=O)O,,inactive,inactive,inactive,inactive,inactive,inactive,inactive,inactive,inactive,inactive,inactive,inactive,inactive,inactive,inactive,inactive,inactive,inactive,
COC(=O)c1nc(Cl)c(Cl)nc1N,inactive,29.8 µM (active),29.8 µM (active),,,inactive,inactive,23.9 µM (active),inactive,,,,,inactive,inactive,inactive,inactive,,,
O=[N+]([O-])c1ccc(O/N=C/c2cc(Br)c(O)c(Br)c2)c([N+](=O)[O-])c1,inactive,48.3 µM (active),,,,inactive,inactive,,,,,,inactive,inactive,inactive,,27.2 µM (active),,,
COC(=O)[C@H]1[C@H]2C[C@@H]3c4[nH]c5cc(OC)ccc5c4CCN3C[C@H]2C[C@@H](OC(=O)/C=C/c2ccc(O)c(OC)c2)[C@@H]1OC,inactive,,8.41 µM (active),inactive,,inactive,inactive,,,,inactive,,,inactive,inactive,inactive,,inactive,,inactive
N#[N+]c1ccc2c(S(=O)(=O)[O-])cccc2c1O,inactive,,inactive,inactive,,inactive,inactive,inactive,inactive,,,,inactive,inactive,,,43.3 µM (active),,inactive,
O=c1cc(-c2ccccc2)oc2cc(O)cc(O)c12,inactive,48.6 µM (active),,,,inactive,inactive,,,,,,inactive,,inactive,inactive,48.6 µM (active),,,inactive
Oc1ccc(Cl)c2cccnc12,inactive,inactive,,inactive,,inactive,inactive,inactive,inactive,,,,inactive,inactive,inactive,inactive,inactive,3.76 µM (active),,inactive
CCCCCC[C@@H](O)C/C=C\CCCCCCCC(=O)OCC(O)CO (stereo partly drawn),inactive,inactive,,,,inactive,inactive,inactive,inactive,,,,,inactive,,,inactive,inactive,,inactive
Oc1cccc(Nc2ccccc2)c1,inactive,inactive,inactive,inactive,,inactive,inactive,inactive,inactive,,,,inactive,,inactive,inactive,inactive,20.2 µM (active),,
C/C=C\C/C=C/CCCCCCCCOC(C)=O,inactive,inactive,61.1 µM (active),inactive,,inactive,inactive,inactive,inactive,,,,,inactive,inactive,inactive,inactive,,,
CC(CN(C)C)C(C)(O)Cc1ccc(Cl)cc1 (stereo not drawn),inactive,inactive,,,inactive,inactive,inactive,inactive,,,,,inactive,inactive,inactive,inactive,inactive,inactive,16.8 µM (active),inactive
CCOC(=O)OC(C)OC(=O)[C@@H]1N2C(=O)[C@@H](NC(=O)[C@H](N)c3ccccc3)[C@H]2SC1(C)C (stereo partly drawn),,inactive,inactive,inactive,inactive,inactive,inactive,inactive,inactive,inactive,inactive,inactive,inactive,,inactive,inactive,inactive,inactive,inactive,
CC(O)c1ccccc1 (stereo not drawn),,inactive,inactive,inactive,inactive,inactive,inactive,inactive,inactive,inactive,inactive,inactive,inactive,inactive,inactive,inactive,,inactive,inactive,
Cc1ccccc1N=C(N)Nc1ccccc1C,inactive,inactive,inactive,inactive,inactive,inactive,inactive,inactive,inactive,,,,inactive,inactive,inactive,inactive,,inactive,inactive,
C=CC(=O)OCC1CC2CC1C1CCC(COC(=O)C=C)C21 (stereo not drawn),inactive,inactive,,,inactive,inactive,inactive,inactive,inactive,,inactive,,inactive,,inactive,,inactive,,,
Cc1cc(O)c(C)c(C)c1O,inactive,inactive,inactive,inactive,inactive,inactive,inactive,inactive,inactive,,,,,inactive,,,inactive,,,inactive
CCCCCCCC/C=C\CCCCCCCCCCCC(=O)O,inactive,inactive,inactive,inactive,inactive,inactive,inactive,inactive,,,,,,inactive,,,,,,inactive
CC(C)C(O)(c1ccc(OC(F)(F)F)cc1)c1cncnc1 (stereo not drawn),inactive,inactive,inactive,inactive,inactive,inactive,inactive,inactive,,,,,,,inactive,inactive,inactive,,,
